# Experimental data: PubChem BioAssay
# Results filed as inconclusive are left out. Calls of active or inactive are those of the source.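 The calls were made as follows, unless noted: active = normalized viability below 100% at a tested concentration; inactive = the rest.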
# What was measured:
# [1] = viability loss in pontine glioma line – cell-based, SU-DIPG-XVII, MIPE5.0, CellTiter-Glo, qHTS, dose response (AID 1347060; cut-off not given, nearly all actives have AC50 up to about 26 µM;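 as to AC50: cells exposed to compound for 48 hours before viability readout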); conditions: CellTiter-Glo ATP luminescence
# [2] = viability loss in pontine glioma line – cell-based, SU-DIPG-XIII, MIPE4.0, CellTiter-Glo, qHTS, dose response (AID 1347061; cut-off not given, nearly all actives have AC50 up to about 37 µM;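 also: cells exposed to compound for 48 hours before readout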); conditions: CellTiter-Glo ATP luminescence
# [3] = viability loss in pontine glioma line – cell-based, JHH-DIPG-1, MIPE4.0, CellTiter-Glo, qHTS, dose response (AID 1347062; cut-off not given, nearly all actives have AC50 up to about 27 µM;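 as to AC50: cells exposed to compound for two days before readout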); conditions: JHH-DIPG-1 viability, CellTiter-Glo ATP luminescence
# [4] = viability loss in pontine glioma line – cell-based, SU-DIPG-IV, MIPE4.0, CellTiter-Glo, qHTS, dose response (AID 1347063; cut-off not given, nearly all actives have AC50 up to about 30 µM;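 also: compound exposure lasted 48 hours before the viability readout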); conditions: CellTiter-Glo ATP luminescence
# [5] = viability loss in pontine glioma line – cell-based, SU-DIPG-XXV, MIPE5.0, CellTiter-Glo, qHTS, dose response (AID 1347065; cut-off not given, nearly all actives have AC50 up to about 26 µM;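 also: cells exposed to compound for 48 hours before ATP readout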); conditions: CellTiter-Glo ATP luminescence
# [6] = growth inhibition of DIPG cells – cell-based, MIPE4.0 library, CellTiter-Glo luminescence, qHTS (AID 1347066; cut-off not given, nearly all actives have AC50 up to about 30 µM;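 also: cells exposed to compound for 48 hours before readout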); conditions: SU-DIPG-VI viability, CellTiter-Glo ATP luminescence
# [7] = JHH-DIPG-1 glioma cell viability, MIPE5.0 library, CellTiter-Glo luminescence, qHTS (AID 1347067; cut-off not given, nearly all actives have AC50 up to about 26 µM;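 also: cells exposed to compound for 48 hours before readout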); conditions: JHH-DIPG-1 glioma viability, CellTiter-Glo ATP luminescence
# [8] = growth inhibition of DIPG cells – cell-based, MIPE5.0 library, qHTS (AID 1347068; cut-off not given, nearly all actives have IC50 up to about 30 µM;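 as to IC50: cells exposed to compound for 48 hours before viability readout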); conditions: SU-DIPG-XXV viability
# [9] = compounds altering HSF1 focus formation in cells – imaging, Selleck Cancer Library (AID 1347162; in the data active = plate-normalised HSF1 focus index below about 0.46); conditions: human cells, HSF1 nuclear foci imaging, at 10 µM; SSMD: measured here: HSF1 foci SSMD mean; cell count: measured here: cell number; plate-normalised HSF1 focus index: stronger effect = lower value
# [10] = drug combination growth inhibition, ovarian cancer – cell-based, oncology-focused library, rucaparib conditional, profiling panel (AID 1508598); conditions: patient-derived ovarian cancer cells, CellTiter-Glo viability, 144 h, stronger effect = lower value
smiles,measurement,setting,value
O=C1CCC[C@@H]2[C@H]3CCC[N+]4([O-])CCC[C@@H](CN12)[C@@H]34 (some centres not stated),outcome,[1],inactive
same,outcome,[2],inactive
same,outcome,[3],inactive
same,outcome,[4],inactive
same,outcome,[5],inactive
same,outcome,[6],inactive
same,outcome,[7],inactive
same,outcome,[8],inactive
COc1ccc(C2CC(c3ccccc3)=NN2c2ccc(S(N)(=O)=O)cc2)cc1 (configuration not stated),outcome,[1],inactive
same,outcome,[2],inactive
same,AC50,[3],4.69 µM (active)
same,AC50,[4],16.6 µM (active)
same,outcome,[5],inactive
same,outcome,[6],inactive
same,outcome,[7],inactive
same,SSMD,[9],2.07
same,cell count,[9],7280
same,plate-normalised HSF1 focus index,[9],1.13 (inactive)
CC[C@H](/C=C/[C@@H](C)[C@H]1CC[C@H]2[C@@H]3CC=C4C[C@@H](O)CC[C@]4(C)[C@H]3CC[C@]12C)C(C)C,outcome,[1],inactive
same,outcome,[2],inactive
same,outcome,[3],inactive
same,outcome,[4],inactive
same,outcome,[5],inactive
same,outcome,[6],inactive
same,outcome,[7],inactive
same,outcome,[8],inactive
Cc1ccc(C(=O)N(CCCN)[C@@H](c2oc3cc(Cl)ccc3c(=O)c2Cc2ccccc2)C(C)C)cc1,AC50,[1],0.0332 µM (active)
same,outcome,[2],inactive
same,AC50,[3],14.8 µM (active)
same,AC50,[4],29.6 µM (active)
same,AC50,[5],0.0118 µM (active)
same,AC50,[6],8.33 µM (active)
same,AC50,[7],1.66 µM (active)
same,IC50,[8],0.0417 µM (active)
same,SSMD,[9],0.849
same,cell count,[9],6430
same,plate-normalised HSF1 focus index,[9],1.05 (inactive)
same,viability,"[10]; at 0.000305 µM, OCI-C5x cells, with rucaparib 10 µM, 100% = cells with rucaparib alone",50.8% (active)
same,viability,"[10]; at 0.000305 µM, OCI-C5x cells, without rucaparib",63.1% (active)
same,viability,"[10]; at 0.000305 µM, OCI-P5x cells, with rucaparib 20 µM, 100% = cells with rucaparib alone",62% (active)
same,viability,"[10]; at 0.000305 µM, OCI-P5x cells, without rucaparib",22.5% (active)
same,viability,"[10]; at 0.00122 µM, OCI-C5x cells, with rucaparib 10 µM, 100% = cells with rucaparib alone",56.4% (active)
same,viability,"[10]; at 0.00122 µM, OCI-C5x cells, without rucaparib",61.8% (active)
same,viability,"[10]; at 0.00122 µM, OCI-P5x cells, with rucaparib 20 µM, 100% = cells with rucaparib alone",50.3% (active)
same,viability,"[10]; at 0.00122 µM, OCI-P5x cells, without rucaparib",19.3% (active)
same,viability,"[10]; at 0.00488 µM, OCI-C5x cells, with rucaparib 10 µM, 100% = cells with rucaparib alone",54.9% (active)
same,viability,"[10]; at 0.00488 µM, OCI-C5x cells, without rucaparib",63.8% (active)
same,viability,"[10]; at 0.00488 µM, OCI-P5x cells, with rucaparib 20 µM, 100% = cells with rucaparib alone",58.3% (active)
same,viability,"[10]; at 0.00488 µM, OCI-P5x cells, without rucaparib",18.4% (active)
same,viability,"[10]; at 0.0195 µM, OCI-C5x cells, with rucaparib 10 µM, 100% = cells with rucaparib alone",57.6% (active)
same,viability,"[10]; at 0.0195 µM, OCI-C5x cells, without rucaparib",55.3% (active)
same,viability,"[10]; at 0.0195 µM, OCI-P5x cells, with rucaparib 20 µM, 100% = cells with rucaparib alone",55.3% (active)
same,viability,"[10]; at 0.0195 µM, OCI-P5x cells, without rucaparib",19.7% (active)
same,viability,"[10]; at 0.0781 µM, OCI-C5x cells, with rucaparib 10 µM, 100% = cells with rucaparib alone",54.6% (active)
same,viability,"[10]; at 0.0781 µM, OCI-C5x cells, without rucaparib",50.1% (active)
same,viability,"[10]; at 0.0781 µM, OCI-P5x cells, with rucaparib 20 µM, 100% = cells with rucaparib alone",51.5% (active)
same,viability,"[10]; at 0.0781 µM, OCI-P5x cells, without rucaparib",20.3% (active)
same,viability,"[10]; at 0.313 µM, OCI-C5x cells, with rucaparib 10 µM, 100% = cells with rucaparib alone",54.9% (active)
same,viability,"[10]; at 0.313 µM, OCI-C5x cells, without rucaparib",50.6% (active)
same,viability,"[10]; at 0.313 µM, OCI-P5x cells, with rucaparib 20 µM, 100% = cells with rucaparib alone",55.7% (active)
same,viability,"[10]; at 0.313 µM, OCI-P5x cells, without rucaparib",19.2% (active)
same,viability,"[10]; at 1.25 µM, OCI-C5x cells, with rucaparib 10 µM, 100% = cells with rucaparib alone",49.2% (active)
same,viability,"[10]; at 1.25 µM, OCI-C5x cells, without rucaparib",49% (active)
same,viability,"[10]; at 1.25 µM, OCI-P5x cells, with rucaparib 20 µM, 100% = cells with rucaparib alone",48.4% (active)
same,viability,"[10]; at 1.25 µM, OCI-P5x cells, without rucaparib",17.8% (active)
same,viability,"[10]; at 5 µM, OCI-C5x cells, with rucaparib 10 µM, 100% = cells with rucaparib alone",4.98% (active)
same,viability,"[10]; at 5 µM, OCI-C5x cells, without rucaparib",4.99% (active)
same,viability,"[10]; at 5 µM, OCI-P5x cells, with rucaparib 20 µM, 100% = cells with rucaparib alone",0.708% (active)
same,viability,"[10]; at 5 µM, OCI-P5x cells, without rucaparib",6.42% (active)
C[C@@H]1CC[C@@]2(OC1)OC1CC3C4CC=C5CC(O)CCC5(C)C4CCC3(C)C1[C@@H]2C (some centres not stated),outcome,[1],inactive
same,outcome,[2],inactive
same,outcome,[3],inactive
same,outcome,[4],inactive
same,outcome,[5],inactive
same,outcome,[6],inactive
same,outcome,[7],inactive
same,outcome,[8],inactive
